Screening results: PubChem BioAssay, National Center for Advancing Translational Sciences (NCATS)
Sampled rows, rich in hits. Any-hit rate of the full collection: about 19%.
HT1080NT lethal: qHTS for induction of synthetic lethality in tumor cells producing 2HG: qHTS for the HT-1080-NT fibrosarcoma cell line; 360,000 compounds, 1.6% hits; Potency, µM (top dose mostly 46.1 µM), hits mostly cytotoxic; AID 686970, 2013; HT-1080-NT fibrosarcoma viability, CellTiter-Glo ATP luminescence, 48 h;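 note: NT is the 2HG producing partner of a matched IDH1 knockdown line; nearly all actives have a fitted effect of over 55% in size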
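Read-out is CellTiter-Glo luminescence after 10 minutes at room temperature, following 48 hours' compound treatment of HT-1080-NT cells (750 cells/well, RPMI, 5% FBS, 37 degrees C).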
IL-1B inflam inh: qHTS for Inhibitors of Inflammasome Signaling: IL-1-beta AlphaLISA Primary Screen; activity change, % at 57.5 µM; 360,000 compounds, 4.7% hits; THP-1 LPS/ATP IL-1B secretion, AlphaLISA, 16 h; stronger effect = lower value; in the data active = activity change below about -50%; inconclusive = mostly about -30% to -49%
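Secreted IL-1B measured by AlphaLISA bead assay after 16 h compound exposure of THP-1 cells; compounds (final up to 57.5 uM) added 1 h before LPS (250 ng/mL) and ATP (1.25 mM) stimulation; lower signal means less secretion.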
DT40 TDP1 no CPT: qHTS for Inhibitors of human tyrosyl-DNA phosphodiesterase 1 (TDP1): qHTS in cells in absence of CPT | DT40 Tdp1-/- hTDP1 cells, no CPT, ATP luminescence, 48 h | Potency, µM (titrated, usually from 46.2 µM), hits mostly inhibitors | 420,000 compounds, 15% hits | AID 686978, 2013; note: nearly all actives have a fitted effect of over 55% in size
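Compound effects on proliferation are scored in DT40 Tdp1-/-;hTDP1 cells in the absence of CPT. ATP levels (CellTiter-Glo luminescence) are recorded after a ≥48 hr, 37 °C incubation.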
DT40 TDP1 CPT: qHTS for Inhibitors of human tyrosyl-DNA phosphodiesterase 1 (TDP1): qHTS in cells in presence of CPT. chicken DT40 Tdp1-/-;hTDP1 cells + 20 nM CPT, ATP luminescence, 48 h. 420,000 compounds, 12% hits. Potency, µM (top dose mostly 46.2 µM), usual class: inhibitors; note: nearly all actives have a fitted effect of over 55% in size
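Cell growth measured by CellTiter-Glo luminescence after a minimum 48 h, 37 C compound exposure with 20 nM CPT in Tdp1-knockout DT40 cells stably expressing hTDP1, seeded 400/well; qHTS titration format.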
HT1080 IDH1KD tx: qHTS for induction of synthetic lethality in tumor cells producing 2HG: qHTS for the HT-1080-IDH1KD cell line; HT-1080 IDH1 knockdown viability, ATP luminescence, 48 h; Potency, µM (series often up to 46.1 µM), usual class: cytotoxic; 360,000 compounds, 2% hits; AID 686971, 2013
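Using the IDH1-knockdown HT-1080 line run in the same batch and compound series as the NT line, viability after 48 h at 37 °C was determined by CellTiter-Glo luminescence and expressed as % activity.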
Numbers stand for hits; – = inactive; ? = inconclusive; · = not tested or not shown. Unless noted, calls come from the whole dose curve; as a rule, active = well fitted curve in the direction sought with a large enough effect; inconclusive = small, poorly fitted or top-dose-only effect, or another doubt; inactive = no such curve, though single readings can be large; an effect the other way counts as inactive or inconclusive.

SMILES | HT1080NT lethal | IL-1B inflam inh | DT40 TDP1 no CPT | DT40 TDP1 CPT | HT1080 IDH1KD tx
O=Cc1ccc(Cl)cc1 | · | · | – | – | ·
CC(Sc1n[nH]c(-c2ccccc2F)n1)C(=O)Nc1ccc(S(N)(=O)=O)cc1 (configuration not stated) | – | – | – | – | –
Cc1c(NC(=O)/C(C#N)=C/c2ccc(-c3cccc(Cl)c3)o2)c(=O)n(-c2ccccc2)n1C | – | – | 21µM | ? | –
CC1CCc2c(nc3ncnn3c2NCCc2ccccc2F)C1 (configuration not stated) | – | · | 13µM | ? | –
Cc1ccc(OC(=O)CN2C(=O)c3ccccc3C2=O)cc1C | – | – | – | – | –
CC1(c2ccccc2)CC(C)(C)N(C(=O)c2ccccc2Cl)c2ccccc21 (configuration not stated) | · | · | 5.2µM | 6.5µM | ·
COc1ccc(CCNc2oc(-c3ccc(C)cc3)nc2C#N)cc1OC | – | – | ? | ? | –
Cc1ccc(CNC(=O)c2cc3c(C)nc4ccccc4c3o2)cc1 | – | – | 7.3µM | 9.2µM | –
O=C(NCC(F)(F)F)c1cc2c(c(-c3cccc(-c4ccccc4F)c3)n1)[C@@H](CCO)N(C(=O)CC1CC1)C2 | ? | ? | ? | ? | 21µM
CCCP(=O)(CCC)CCP(=O)(c1ccccc1)c1ccccc1 | – | – | – | – | –
COc1ccccc1-c1nnc(NC(=O)c2ccccc2F)o1 | – | – | ? | ? | –
O=C(Nc1ccc2oc(-c3ccc4ccccc4c3)nc2c1)c1ccccc1F | · | · | ? | – | ·
Cc1ccccc1NC(=O)N1CCCC1C(=O)NCc1cccs1 (configuration not stated) | – | – | – | – | –
COc1ccc(S(=O)(=O)N2CCc3ccccc32)cc1C(=O)NCC(c1ccco1)N1CCCC1 (configuration not stated) | – | – | ? | – | –
COc1ccc(CCC(=O)N2c3ccccc3N=C(c3ccc(C(F)(F)F)cc3)C2C(=O)NC(C)(C)C)cc1 (configuration not stated) | – | – | ? | ? | –
CC(C)Oc1nc(-c2ccccc2Cl)nc2ccccc12 | – | – | 15µM | ? | ?
CCCN(C(=O)Cn1cnc2sc(C)c(S(=O)(=O)N3CCN(c4ncccn4)CC3)c2c1=O)c1cccc(C)c1 | · | · | 15µM | – | ·
O=C(C[n+]1ccn(CCCNP2(=O)C=C(c3ccccc3)OC(c3ccccc3)=C2)c1)c1cccs1 | – | ? | – | 14.6µM | –
COc1ccc(N2CC(NC(=O)c3ccc(S(=O)(=O)N4CCCCC4)cc3)CC2=O)cc1OC (configuration not stated) | · | · | – | – | ·
Cc1cc(C)c(S(=O)(=O)Nc2ccccc2C(F)(F)F)c(C)c1 | · | · | – | – | ·
COc1cccc(NC(=O)CCC(=O)Nc2ccc3nc(N4CCOCC4)cc(C)c3c2)c1 | – | – | 14.6µM | ? | –
COC(=O)c1sc(=S)n(-c2cc(F)ccc2F)c1N | – | – | ? | 14.6µM | –
O=C(CCN1CCC(c2ccccc2)C1)c1ccc2c(c1)OCCO2 (configuration not stated) | 4.6µM | – | 1.8µM | 2.1µM | 18µM
COc1ccccc1NC(=O)CCN1C(=O)/C(=C/c2cc(OC)c(OC)c(OC)c2)SC1=S | – | – | 15µM | ? | –
Cc1cccc(OCC(=O)Nc2ccccc2N2CCCCC2)c1 | – | – | ? | 11.6µM | –
CCCCCc1ccc(-c2cn(CCCOCc3ccccc3)nn2)cc1 | – | – | 22µM | ? | –
CC1(C)CC(=O)C(N=Nc2cc(S(=O)(=O)N3CCOCC3)ccc2Cl)=C(O)C1 | – | – | – | – | –
CC(=O)c1ccc(Nc2ccc3cc(S(=O)(=O)N4CCCC4)ccc3n2)cc1 | · | · | ? | 21µM | ·
Cn1c(C(=O)NCCN2CCN(Cc3ccccc3)CC2)cc2c(=O)n(C)c3ccccc3c21 | – | – | 23µM | 23µM | –
CCCCCn1c(CN2CCN(c3cccc(Cl)c3)CC2)nc2c1c(=O)n(C)c(=O)n2C | – | – | 20.6µM | 16.4µM | –
